# Test results taken from ChEMBL document CHEMBL1961873, “Compounds: GSK PKIS; Assays: Nanosyn kinase panel” (2012).
# Columns and labels:
# [1] = molecular target: Protein kinase C gamma type (Homo sapiens) (UniProt P05129); conditions: at 1 µM;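 note: each value is an averaged percent inhibition of the enzyme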
# [2] = molecular target: T1, Protein kinase C iota type (Homo sapiens) (UniProt P41743); conditions: at 0.1 µM
# T1 sequence (whole entry): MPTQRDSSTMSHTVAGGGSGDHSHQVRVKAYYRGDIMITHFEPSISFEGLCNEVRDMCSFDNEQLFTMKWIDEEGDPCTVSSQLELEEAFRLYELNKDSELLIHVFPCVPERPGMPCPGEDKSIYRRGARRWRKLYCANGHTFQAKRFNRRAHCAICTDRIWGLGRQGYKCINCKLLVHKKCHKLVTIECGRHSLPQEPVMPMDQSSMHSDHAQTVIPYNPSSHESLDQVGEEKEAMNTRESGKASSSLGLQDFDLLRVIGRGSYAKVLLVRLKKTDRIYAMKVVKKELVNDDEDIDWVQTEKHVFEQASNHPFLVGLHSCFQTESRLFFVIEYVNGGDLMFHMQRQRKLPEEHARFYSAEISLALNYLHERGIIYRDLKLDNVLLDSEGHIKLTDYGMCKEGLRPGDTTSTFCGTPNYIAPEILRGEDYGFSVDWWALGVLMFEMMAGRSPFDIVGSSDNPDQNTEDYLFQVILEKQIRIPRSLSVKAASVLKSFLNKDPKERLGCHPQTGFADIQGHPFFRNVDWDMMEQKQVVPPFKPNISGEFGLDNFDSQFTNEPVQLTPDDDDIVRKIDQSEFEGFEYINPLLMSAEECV
# [3] = molecular target: T1, Protein kinase C iota type (Homo sapiens); conditions: at 1 µM
# [4] = molecular target: Protein kinase C theta type (Homo sapiens) (UniProt Q04759); conditions: at 0.1 µM
# Chain of Protein kinase C theta type (Homo sapiens) (Q04759 whole entry, looked up): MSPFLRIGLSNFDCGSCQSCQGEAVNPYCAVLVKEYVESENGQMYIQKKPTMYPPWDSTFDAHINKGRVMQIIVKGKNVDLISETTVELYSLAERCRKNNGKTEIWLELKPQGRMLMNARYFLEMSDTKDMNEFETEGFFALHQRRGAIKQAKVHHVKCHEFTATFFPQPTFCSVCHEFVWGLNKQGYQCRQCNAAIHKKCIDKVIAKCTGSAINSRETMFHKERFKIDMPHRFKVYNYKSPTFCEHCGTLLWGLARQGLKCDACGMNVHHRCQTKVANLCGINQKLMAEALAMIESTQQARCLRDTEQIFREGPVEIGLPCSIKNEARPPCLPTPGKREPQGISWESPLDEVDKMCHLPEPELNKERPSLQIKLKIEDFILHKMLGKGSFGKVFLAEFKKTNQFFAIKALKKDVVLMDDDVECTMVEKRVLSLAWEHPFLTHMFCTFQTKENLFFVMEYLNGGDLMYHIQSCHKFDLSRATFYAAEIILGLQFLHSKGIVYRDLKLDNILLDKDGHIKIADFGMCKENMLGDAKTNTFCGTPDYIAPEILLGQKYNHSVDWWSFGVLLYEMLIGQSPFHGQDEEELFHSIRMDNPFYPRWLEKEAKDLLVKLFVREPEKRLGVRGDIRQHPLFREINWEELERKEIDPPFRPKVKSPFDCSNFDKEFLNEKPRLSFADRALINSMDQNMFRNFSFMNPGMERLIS
# [5] = molecular target: Protein kinase C theta type (Homo sapiens) (UniProt Q04759); conditions: at 1 µM
# [6] = molecular target: Protein kinase C beta type (Homo sapiens) (UniProt P05771); conditions: at 0.1 µM
# Chain of Protein kinase C beta type (Homo sapiens) (P05771 2-671 limits assumed): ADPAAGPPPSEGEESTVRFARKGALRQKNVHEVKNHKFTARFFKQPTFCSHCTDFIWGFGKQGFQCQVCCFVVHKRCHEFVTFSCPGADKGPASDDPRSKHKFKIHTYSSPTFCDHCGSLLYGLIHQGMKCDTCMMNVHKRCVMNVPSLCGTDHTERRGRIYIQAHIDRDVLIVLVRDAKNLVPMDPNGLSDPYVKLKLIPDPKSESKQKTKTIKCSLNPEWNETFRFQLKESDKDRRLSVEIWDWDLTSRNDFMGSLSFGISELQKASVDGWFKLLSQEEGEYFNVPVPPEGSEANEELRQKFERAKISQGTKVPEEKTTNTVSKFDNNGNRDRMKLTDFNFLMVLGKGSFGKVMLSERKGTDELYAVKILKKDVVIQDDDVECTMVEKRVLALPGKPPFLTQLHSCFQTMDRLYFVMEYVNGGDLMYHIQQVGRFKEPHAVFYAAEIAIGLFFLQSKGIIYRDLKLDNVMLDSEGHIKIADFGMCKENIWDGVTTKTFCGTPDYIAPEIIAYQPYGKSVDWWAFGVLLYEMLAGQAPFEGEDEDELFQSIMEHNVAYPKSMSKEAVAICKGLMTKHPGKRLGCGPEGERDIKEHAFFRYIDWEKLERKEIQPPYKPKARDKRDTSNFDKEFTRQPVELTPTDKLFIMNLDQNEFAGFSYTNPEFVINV
# [7] = molecular target: Protein kinase C beta type (Homo sapiens) (UniProt P05771); conditions: at 1 µM
# [8] = molecular target: T2, Serine/threonine-protein kinase D1 (Homo sapiens) (UniProt Q15139); conditions: at 0.1 µM
# T2 sequence (whole entry): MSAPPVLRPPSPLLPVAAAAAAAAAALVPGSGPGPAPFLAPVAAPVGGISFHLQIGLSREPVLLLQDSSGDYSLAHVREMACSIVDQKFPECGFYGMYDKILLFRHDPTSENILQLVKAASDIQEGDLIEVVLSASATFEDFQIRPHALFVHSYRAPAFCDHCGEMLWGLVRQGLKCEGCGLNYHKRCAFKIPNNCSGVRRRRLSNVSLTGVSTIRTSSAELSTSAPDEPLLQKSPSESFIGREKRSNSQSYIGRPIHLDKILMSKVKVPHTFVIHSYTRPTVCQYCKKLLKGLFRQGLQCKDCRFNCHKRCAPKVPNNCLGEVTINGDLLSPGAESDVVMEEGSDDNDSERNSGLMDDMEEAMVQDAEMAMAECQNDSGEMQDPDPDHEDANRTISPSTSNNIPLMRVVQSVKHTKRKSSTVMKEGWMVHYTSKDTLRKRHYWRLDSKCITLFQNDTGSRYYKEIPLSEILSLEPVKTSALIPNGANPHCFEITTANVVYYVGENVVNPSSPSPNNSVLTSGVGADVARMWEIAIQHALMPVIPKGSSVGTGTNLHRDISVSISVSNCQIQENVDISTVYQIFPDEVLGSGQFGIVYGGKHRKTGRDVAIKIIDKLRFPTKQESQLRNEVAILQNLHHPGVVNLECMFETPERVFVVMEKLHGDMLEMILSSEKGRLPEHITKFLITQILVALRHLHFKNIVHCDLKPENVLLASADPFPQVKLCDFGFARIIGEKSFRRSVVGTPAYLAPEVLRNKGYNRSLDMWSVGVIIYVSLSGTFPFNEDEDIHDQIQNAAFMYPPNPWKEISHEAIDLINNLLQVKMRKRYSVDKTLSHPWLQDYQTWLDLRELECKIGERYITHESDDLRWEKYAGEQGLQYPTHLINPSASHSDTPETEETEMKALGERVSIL
# [9] = molecular target: T2, Serine/threonine-protein kinase D1 (Homo sapiens); conditions: at 1 µM
# [10] = molecular target: T3, Serine/threonine-protein kinase D2 (Homo sapiens) (UniProt Q9BZL6); conditions: at 0.1 µM
# T3 sequence (whole entry): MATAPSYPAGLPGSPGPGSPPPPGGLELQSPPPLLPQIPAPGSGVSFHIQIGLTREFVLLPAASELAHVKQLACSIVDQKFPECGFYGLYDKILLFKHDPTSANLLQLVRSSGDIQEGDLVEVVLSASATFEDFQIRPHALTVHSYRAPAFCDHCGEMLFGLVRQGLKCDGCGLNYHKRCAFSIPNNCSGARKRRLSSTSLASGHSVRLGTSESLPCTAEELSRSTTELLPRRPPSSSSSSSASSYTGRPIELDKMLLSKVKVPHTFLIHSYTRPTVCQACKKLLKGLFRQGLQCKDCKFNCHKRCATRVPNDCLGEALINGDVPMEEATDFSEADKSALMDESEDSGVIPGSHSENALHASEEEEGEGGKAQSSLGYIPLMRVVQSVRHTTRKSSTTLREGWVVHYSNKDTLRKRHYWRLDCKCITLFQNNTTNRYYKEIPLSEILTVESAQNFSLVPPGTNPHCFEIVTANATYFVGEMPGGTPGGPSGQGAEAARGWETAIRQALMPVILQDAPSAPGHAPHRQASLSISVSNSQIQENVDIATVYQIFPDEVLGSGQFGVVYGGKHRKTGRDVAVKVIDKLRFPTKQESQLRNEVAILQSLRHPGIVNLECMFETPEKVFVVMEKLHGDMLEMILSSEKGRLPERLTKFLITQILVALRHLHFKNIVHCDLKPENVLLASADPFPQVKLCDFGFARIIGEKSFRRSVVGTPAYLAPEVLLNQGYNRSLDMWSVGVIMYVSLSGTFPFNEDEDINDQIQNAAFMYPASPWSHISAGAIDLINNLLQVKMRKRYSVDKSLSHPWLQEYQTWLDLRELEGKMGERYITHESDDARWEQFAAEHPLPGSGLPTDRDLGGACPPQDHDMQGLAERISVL
# [11] = molecular target: T3, Serine/threonine-protein kinase D2 (Homo sapiens); conditions: at 1 µM
# [12] = molecular target: T4, Serine/threonine-protein kinase D3 (Homo sapiens) (UniProt O94806); conditions: at 0.1 µM
# T4 sequence (whole entry): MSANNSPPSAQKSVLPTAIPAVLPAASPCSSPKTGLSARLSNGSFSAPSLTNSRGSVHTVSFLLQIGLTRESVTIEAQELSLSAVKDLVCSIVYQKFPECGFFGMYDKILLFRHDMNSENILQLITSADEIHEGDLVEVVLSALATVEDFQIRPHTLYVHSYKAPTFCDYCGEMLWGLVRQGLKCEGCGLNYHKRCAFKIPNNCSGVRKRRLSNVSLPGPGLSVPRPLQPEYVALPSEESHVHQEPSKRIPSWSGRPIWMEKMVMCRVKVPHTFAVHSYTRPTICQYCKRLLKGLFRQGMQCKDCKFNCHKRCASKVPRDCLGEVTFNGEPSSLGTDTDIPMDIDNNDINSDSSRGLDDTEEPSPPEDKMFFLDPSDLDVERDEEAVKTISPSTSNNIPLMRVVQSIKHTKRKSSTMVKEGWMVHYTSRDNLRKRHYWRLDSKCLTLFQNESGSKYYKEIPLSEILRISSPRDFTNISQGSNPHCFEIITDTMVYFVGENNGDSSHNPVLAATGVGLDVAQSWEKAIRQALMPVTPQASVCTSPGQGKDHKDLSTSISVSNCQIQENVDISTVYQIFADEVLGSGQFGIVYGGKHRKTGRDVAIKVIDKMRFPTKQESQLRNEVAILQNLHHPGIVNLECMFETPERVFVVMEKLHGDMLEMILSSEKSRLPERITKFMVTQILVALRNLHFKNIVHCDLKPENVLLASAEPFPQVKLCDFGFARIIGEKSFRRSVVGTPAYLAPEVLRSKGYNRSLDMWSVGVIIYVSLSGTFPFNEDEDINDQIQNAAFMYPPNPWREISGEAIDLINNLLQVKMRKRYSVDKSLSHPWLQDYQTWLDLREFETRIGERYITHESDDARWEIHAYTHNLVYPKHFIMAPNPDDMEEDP
# [13] = molecular target: T4, Serine/threonine-protein kinase D3 (Homo sapiens); conditions: at 1 µM
# [14] = molecular target: T5, cGMP-dependent protein kinase 1 (Homo sapiens) (UniProt Q13976); conditions: at 0.1 µM
# T5 sequence (whole entry): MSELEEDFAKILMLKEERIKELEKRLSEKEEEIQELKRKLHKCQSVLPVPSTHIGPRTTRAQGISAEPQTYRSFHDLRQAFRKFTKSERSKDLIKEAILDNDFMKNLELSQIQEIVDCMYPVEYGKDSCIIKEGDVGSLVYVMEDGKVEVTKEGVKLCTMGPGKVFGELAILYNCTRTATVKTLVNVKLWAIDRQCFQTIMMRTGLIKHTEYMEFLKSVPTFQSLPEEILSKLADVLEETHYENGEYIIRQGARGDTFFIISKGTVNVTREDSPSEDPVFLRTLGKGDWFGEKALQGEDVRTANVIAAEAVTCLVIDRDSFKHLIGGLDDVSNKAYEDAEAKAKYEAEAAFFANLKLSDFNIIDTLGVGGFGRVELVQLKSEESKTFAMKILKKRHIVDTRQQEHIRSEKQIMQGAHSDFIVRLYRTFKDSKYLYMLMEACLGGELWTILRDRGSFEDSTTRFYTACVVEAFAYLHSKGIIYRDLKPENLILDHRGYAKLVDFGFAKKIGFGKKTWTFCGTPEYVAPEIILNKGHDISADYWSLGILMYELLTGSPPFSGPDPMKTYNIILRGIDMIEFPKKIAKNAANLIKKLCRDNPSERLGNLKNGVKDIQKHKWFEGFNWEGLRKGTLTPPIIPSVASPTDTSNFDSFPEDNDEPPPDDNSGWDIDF
# [15] = molecular target: T5, cGMP-dependent protein kinase 1 (Homo sapiens); conditions: at 1 µM
# [16] = molecular target: T6, cGMP-dependent protein kinase 2 (Homo sapiens) (UniProt Q13237); conditions: at 0.1 µM
# T6 sequence (whole entry): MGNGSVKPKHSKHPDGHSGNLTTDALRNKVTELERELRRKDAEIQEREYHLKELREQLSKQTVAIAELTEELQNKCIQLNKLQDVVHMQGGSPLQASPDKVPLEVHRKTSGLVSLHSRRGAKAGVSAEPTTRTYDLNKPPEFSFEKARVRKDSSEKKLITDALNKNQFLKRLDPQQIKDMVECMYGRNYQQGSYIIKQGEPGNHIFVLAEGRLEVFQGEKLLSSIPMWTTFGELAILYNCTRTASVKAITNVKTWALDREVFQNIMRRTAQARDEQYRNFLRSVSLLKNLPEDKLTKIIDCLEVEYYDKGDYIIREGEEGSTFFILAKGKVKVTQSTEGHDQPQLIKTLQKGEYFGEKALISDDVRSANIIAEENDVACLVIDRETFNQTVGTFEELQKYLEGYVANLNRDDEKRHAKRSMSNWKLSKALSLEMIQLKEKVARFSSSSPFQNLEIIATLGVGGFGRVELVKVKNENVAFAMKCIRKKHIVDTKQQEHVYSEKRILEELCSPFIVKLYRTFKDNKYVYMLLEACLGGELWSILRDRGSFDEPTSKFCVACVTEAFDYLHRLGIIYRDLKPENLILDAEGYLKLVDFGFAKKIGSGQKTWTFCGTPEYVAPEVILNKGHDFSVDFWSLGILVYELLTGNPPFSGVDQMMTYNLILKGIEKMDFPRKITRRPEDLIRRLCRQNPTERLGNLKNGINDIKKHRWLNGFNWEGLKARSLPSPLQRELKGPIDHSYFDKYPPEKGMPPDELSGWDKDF
# [17] = molecular target: T6, cGMP-dependent protein kinase 2 (Homo sapiens); conditions: at 1 µM
# [18] = molecular target: T7, cAMP-dependent protein kinase catalytic subunit PRKX (Homo sapiens) (UniProt P51817); conditions: at 0.1 µM
# T7 sequence (whole entry): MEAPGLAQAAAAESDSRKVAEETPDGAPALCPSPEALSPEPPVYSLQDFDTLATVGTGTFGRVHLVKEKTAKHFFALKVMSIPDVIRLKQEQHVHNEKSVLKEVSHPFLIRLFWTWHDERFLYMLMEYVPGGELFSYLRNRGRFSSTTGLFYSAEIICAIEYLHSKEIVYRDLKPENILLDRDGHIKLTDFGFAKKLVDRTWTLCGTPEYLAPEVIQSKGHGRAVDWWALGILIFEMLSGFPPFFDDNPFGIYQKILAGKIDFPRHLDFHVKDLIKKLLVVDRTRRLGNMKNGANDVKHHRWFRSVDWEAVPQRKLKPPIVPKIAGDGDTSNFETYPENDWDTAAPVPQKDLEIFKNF
# [19] = molecular target: T7, cAMP-dependent protein kinase catalytic subunit PRKX (Homo sapiens); conditions: at 1 µM
# [20] = molecular target: Rho-associated protein kinase 1 (Homo sapiens) (UniProt Q13464); conditions: at 0.1 µM;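 note: values are mean percent inhibition of ROCK1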
# Chain of Rho-associated protein kinase 1 (Homo sapiens) (Q13464 2-1354 limits assumed): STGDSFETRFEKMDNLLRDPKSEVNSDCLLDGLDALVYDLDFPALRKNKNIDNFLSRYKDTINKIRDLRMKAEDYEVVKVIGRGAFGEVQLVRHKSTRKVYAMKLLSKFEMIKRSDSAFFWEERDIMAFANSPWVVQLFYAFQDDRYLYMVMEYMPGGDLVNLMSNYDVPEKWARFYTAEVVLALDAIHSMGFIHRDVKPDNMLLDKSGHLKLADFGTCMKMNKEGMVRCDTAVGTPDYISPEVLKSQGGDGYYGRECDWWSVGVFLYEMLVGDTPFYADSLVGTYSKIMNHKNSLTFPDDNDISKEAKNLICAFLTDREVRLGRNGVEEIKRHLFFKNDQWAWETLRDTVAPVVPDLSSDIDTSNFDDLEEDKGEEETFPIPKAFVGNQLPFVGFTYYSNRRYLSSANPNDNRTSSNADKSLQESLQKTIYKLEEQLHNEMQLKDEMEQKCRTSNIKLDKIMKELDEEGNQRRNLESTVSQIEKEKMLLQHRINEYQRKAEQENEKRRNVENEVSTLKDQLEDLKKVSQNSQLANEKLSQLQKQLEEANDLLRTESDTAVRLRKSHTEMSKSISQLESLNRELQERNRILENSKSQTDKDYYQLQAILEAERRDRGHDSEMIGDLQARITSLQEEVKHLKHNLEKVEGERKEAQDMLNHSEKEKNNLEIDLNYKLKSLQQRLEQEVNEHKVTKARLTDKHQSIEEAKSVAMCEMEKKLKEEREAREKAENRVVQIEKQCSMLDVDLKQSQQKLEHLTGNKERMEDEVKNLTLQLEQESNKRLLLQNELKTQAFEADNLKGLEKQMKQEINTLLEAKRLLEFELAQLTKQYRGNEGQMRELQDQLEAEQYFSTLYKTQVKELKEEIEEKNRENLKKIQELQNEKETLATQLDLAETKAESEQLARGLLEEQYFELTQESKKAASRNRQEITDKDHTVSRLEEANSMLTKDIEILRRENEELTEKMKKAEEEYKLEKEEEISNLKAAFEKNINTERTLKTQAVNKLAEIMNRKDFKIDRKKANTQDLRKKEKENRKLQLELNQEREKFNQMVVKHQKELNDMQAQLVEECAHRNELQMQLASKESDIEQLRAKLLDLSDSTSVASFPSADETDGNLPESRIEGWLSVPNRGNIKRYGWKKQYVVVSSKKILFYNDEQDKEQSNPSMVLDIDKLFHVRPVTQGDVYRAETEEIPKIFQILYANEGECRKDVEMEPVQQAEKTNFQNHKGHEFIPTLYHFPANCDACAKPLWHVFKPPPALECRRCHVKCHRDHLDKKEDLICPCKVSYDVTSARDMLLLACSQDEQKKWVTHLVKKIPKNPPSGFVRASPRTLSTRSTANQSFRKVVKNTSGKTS
SMILES,inhibition [1] [%],inhibition [2] [%],inhibition [3] [%],inhibition [4] [%],inhibition [5] [%],inhibition [6] [%],inhibition [7] [%],inhibition [8] [%],inhibition [9] [%],inhibition [10] [%],inhibition [11] [%],inhibition [12] [%],inhibition [13] [%],inhibition [14] [%],inhibition [15] [%],inhibition [16] [%],inhibition [17] [%],inhibition [18] [%],inhibition [19] [%],inhibition [20] [%]
CN(c1ccc(NC(=O)NCCN2CCOCC2)cc1)c1ccnc(Nc2ccc(CS(C)(=O)=O)cc2)n1,4.99,2.77,2.1,2.63,3.43,0.67,-0.33,2.05,1.78,2,1.04,1.13,0.94,2.25,2.49,0.06,0.57,2.36,4.38,1.51
NS(=O)(=O)c1ccc(N/N=C2\C(=O)Nc3ccc(C(=O)NCc4ccncc4)cc32)cc1,6.61,-9.87,1.34,3.98,8.38,1.7,4.09,3.88,24.4,6.54,18.5,4.33,16.4,5,19.3,5.42,18.4,6.16,15.5,0.63
COc1ccc2ncn(-c3cc(O[C@H](C)c4ccccc4C(F)(F)F)c(C(N)=O)s3)c2c1,3.02,-1.03,-0.45,-0.16,-0.58,-0.24,0.08,-0.46,0.62,2.18,1.77,-0.52,0.07,0.03,1.49,0.1,0.7,-0.2,-0.15,0.72
